Compounds with a hit are over-represented: about 3% of the library has one in this group of screens.
PAFAH2 FP inh: PAFAH2 (human) inhibition. Q99487. recombinant PAFAH2, FP-rhodamine activity probe, fluorescence polarization. inhibition, % at 3.39 µM. 340,000 compounds, 0.99% hits;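 active means inhibition above the mean over all tested compounds plus 3 SD, cut at about 30% in these data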;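 further: inhibitors block probe labeling of enzyme so polarization drops; 0% = enzyme with DMSO and 100% = wells lacking PAFAH2 protein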
ATG4B inh: blocks human ATG4B protease cleavage of LC3 substrate | inhibition, % at 8.33 µM | AID 504462 | ATG4B cleavage of LC3-PLA2, NBD-HPC fluorescence, 1 h | 340,000 compounds, 0.51% hits; in the data active means inhibition above about 40%
pPAFAH FP inh: inhibitors of human plasma PAF acetylhydrolase (pPAFAH); recombinant pPAFAH, FP-rhodamine probe fluorescence polarization; 330,000 compounds, 1.5% hits; AID 463082; inhibition, % at 3.39 µM; Q13093;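 active means inhibition above the mean inhibition across the screen plus 3 SD, cut at about 25% in these data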;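 further: inhibitors block binding of the rhodamine activity-based probe so polarization drops; 0% = enzyme with DMSO and 100% = wells lacking pPAFAH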
PAFAH1B2 FP inh: blocks human PAF acetylhydrolase 1b catalytic subunit 2 | recombinant PAFAH1B2, FP-rhodamine activity probe, fluorescence polarization | AID 492953 | inhibition, % at 3.39 µM | 340,000 compounds, 1.2% hits | P68402;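 active means inhibition above the mean of all tested compounds plus 3 SD, cut at about 24% in these data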;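 further: 0% = enzyme with DMSO and 100% = wells lacking PAFAH1B2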
Target sequence (P68402 whole entry, looked up): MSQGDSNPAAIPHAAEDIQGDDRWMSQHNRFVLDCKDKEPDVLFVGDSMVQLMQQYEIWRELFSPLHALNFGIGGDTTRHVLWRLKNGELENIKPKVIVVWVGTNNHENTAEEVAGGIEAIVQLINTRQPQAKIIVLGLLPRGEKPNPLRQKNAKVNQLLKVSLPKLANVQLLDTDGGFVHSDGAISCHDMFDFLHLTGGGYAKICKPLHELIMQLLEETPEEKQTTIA
DAGLB inh: blocks human DAGLB lipase activity | Q8NCG7 | HEK293T DAGLB membrane lysate, EnzChek fluorogenic substrate | inhibition, % at 5.17 µM | 340,000 compounds, 0.059% hits; in the data active means inhibition above about 34%;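 further: 0% = enzyme with vehicle and 100% = wells lacking enzyme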
PAFAH1B3 inh: blocks human PAF acetylhydrolase 1B catalytic subunit 3; recombinant PAFAH1B3, FP-rhodamine probe, fluorescence polarization; Q15102; inhibition, % at 3.39 µM; 340,000 compounds, 0.28% hits; AID 492972;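 active means inhibition above the screen-wide average of all tested compounds plus 3 SD, cut at about 25% in these data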;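 further: 0% = enzyme with DMSO only and 100% = wells lacking PAFAH1B3 protein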
Target sequence (Q15102 whole entry, looked up): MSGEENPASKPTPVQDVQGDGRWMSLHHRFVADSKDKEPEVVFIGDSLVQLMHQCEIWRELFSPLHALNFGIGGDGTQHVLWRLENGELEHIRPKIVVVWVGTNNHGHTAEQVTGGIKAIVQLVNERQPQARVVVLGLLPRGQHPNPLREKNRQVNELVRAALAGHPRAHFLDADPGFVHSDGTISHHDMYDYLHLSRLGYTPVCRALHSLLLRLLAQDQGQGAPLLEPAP
ATG4B confirm: confirmation of human ATG4B inhibitors. shares compounds with ATG4B inh. ATG4B protease fluorescent substrate cleavage assay. inhibition, % at 8.33 µM. 320 compounds, 92% hits; in the data active means inhibition above about 39%
PLA2 counter: PLA2 (human) inhibition in ATG4B counter-screen; shares compounds with ATG4B inh; purified PLA2, NBD-C6-HPC fluorescence, 45 min; inhibition, % at 8.33 µM; 1,600 compounds, 66% hits; AID 588402; in the data active means inhibition above about 50%
Target sequence (P04054 whole entry, looked up): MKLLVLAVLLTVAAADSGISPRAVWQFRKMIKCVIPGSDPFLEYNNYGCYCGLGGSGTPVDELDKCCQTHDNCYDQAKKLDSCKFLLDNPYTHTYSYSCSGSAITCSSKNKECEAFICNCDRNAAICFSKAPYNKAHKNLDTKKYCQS
* = called active by the depositor; nt = no result given.

SMILES | PAFAH2 FP inh | ATG4B inh | pPAFAH FP inh | PAFAH1B2 FP inh | DAGLB inh | PAFAH1B3 inh | PLA2 counter | others
CC1(C)Cc2c(sc3c2c(=N)n(Cc2ccco2)c(=O)n3CC(=O)Nc2cccc(Cl)c2)CO1 | -7.8 | 52.5* | -22.5 | 6.2 | -0.6 | -10.8 | 59.6*
O=C(CCc1nc(-c2cccs2)no1)NCc1ccc(F)cc1Cl | -3.0 | 43.0* | 7.9 | 1.4 | -2.5 | 1.0 | 53.9*
O=C(OCC(=O)N1CCOCC1)c1ccccc1SCC(=O)N1CCCC1 | 6.0 | 6.2 | -0.8 | 1.4 | -3.7 | 0.8 | nt
CN(C)c1ccnc(Oc2ccc(Cl)cc2)c1C#N | -5.3 | 13.8 | 1.7 | -5.4 | -2.9 | 0.3 | nt
Nc1c(N2CCN(c3ccccc3)CC2)c2ccccc2oc1=O | 7.4 | 42.9* | 8.7 | 4.7 | -2.1 | 3.1 | 44.2 | ATG4B confirm=78.5*
Cc1cc(Br)ccc1NC(=O)CSc1nnc(CN2CCOCC2)n1C | -9.5 | -7.2 | 1.5 | 2.5 | 0.5 | 8.2 | nt
Cc1sc2nc(C3CCCCC3)nc(SCC(=O)N3CC(=O)Nc4ccccc43)c2c1C | -1.6 | 94.3* | 1.8 | 3.8 | -1.9 | 5.8 | 34.8 | ATG4B confirm=25.7*
Cc1cc(NCc2ccc(F)cc2Cl)n2nnnc2n1 | -2.7 | 47.5* | -10.0 | 3.0 | -2.6 | 0.1 | 47.8 | ATG4B confirm=70.4*
COC(=O)c1ccc(CSc2nc3c(c(=O)n2-c2ccc(C)cc2)SCC3)o1 | 2.4 | 47.9* | 6.1 | 2.8 | -1.7 | 6.3 | 70.2*
CCOc1ccc(NC2=C(OC)C(=O)c3ccccc3C2=O)cc1 | -2.8 | 17.2 | 0.7 | -3.2 | 18.2 | 9.4 | nt
Cc1cccc(C)c1OCC(=O)Nc1cccc(NC(=O)c2ccco2)c1 | -1.8 | 47.8* | 5.8 | 1.7 | -1.2 | 1.8 | 49.0 | ATG4B confirm=56.6*
O=C(COC(=O)c1ccccc1NC(=O)c1ccco1)Nc1ncc(Cl)cc1Cl | 8.4 | -8.6 | 5.9 | -4.0 | 2.1 | -0.3 | nt
O=C(CN(Cc1ccccc1F)S(=O)(=O)c1ccc(Cl)cc1)NCC1CCCO1 (stereo not drawn) | 0.2 | 5.9 | 5.8 | 8.0 | -0.8 | 7.5 | nt
CC(=O)Nc1ccc(C2=CC(=O)CC(C)(C)C2)cc1 | 0.9 | 2.5 | 1.0 | 2.0 | -3.9 | -2.6 | nt
Cc1ccccc1CSc1nnc(-c2cccs2)n1Cc1ccco1 | 1.1 | 77.8* | 17.2 | 5.9 | 0.0 | 5.1 | 74.6*
N#Cc1c(NC(=O)Cn2c(=O)oc3ccccc32)oc(-c2ccccc2)c1-c1ccccc1 | 15.1 | 50.3* | 22.3 | 40.2* | 3.8 | -8.2 | 57.7*
C#CCOCCOCCOCCNc1nc(N2CCN(C(=O)CCCCCCCCCCNC(=O)[C@H](CCCCN)n3cc(C[C@@H](C)CC)nn3)CC2)nc(N2CCN(C(=O)CCCCCCCCCCNC(=O)[C@H](CCCN=C(N)N)n3cc(C[C@@H](C)CC)nn3)CC2)n1 | -6.9 | 88.1* | 2.2 | -5.3 | 0.7 | -2.4 | 81.1*
Cc1ccccc1CSc1nnc(-c2ccco2)n1Cc1ccco1 | 4.9 | 52.6* | 13.8 | 5.0 | -2.3 | -1.1 | 52.4*
COC(=O)N/N=C/c1cn(Cc2c(Cl)cccc2Cl)c2ccccc12 | 4.3 | 42.0* | 12.1 | -1.0 | 0.2 | 2.3 | 50.6*
Cc1ccccc1-n1nc2c(c1NC(=O)c1c(-c3ccccc3Cl)noc1C)CSC2 | -17.4 | -6.9 | 4.7 | -5.2 | 11.6 | -10.7 | nt
CC1(C(=O)Oc2ccccc2)Cc2ccccc2C(=O)O1 (stereo not drawn) | -4.4 | 4.1 | 0.1 | -0.7 | -0.5 | -1.6 | nt
Cc1c(N=C2N=C(NC(=O)Nc3ccc(Cl)cc3)c3ccccc32)c(=O)n(-c2ccccc2)n1C | 3.0 | -10.4 | 3.3 | 5.8 | -0.7 | -1.8 | nt
Cc1ccc(NC(=O)NCCCc2ccccc2)cc1 | 5.0 | -1.6 | 3.1 | 6.3 | -17.4 | 4.5 | nt
c1ccc(CSc2nnc(-c3cccs3)n2Cc2ccco2)cc1 | 3.3 | 58.5* | 6.9 | 6.5 | -1.0 | 12.7 | 60.0*
CNS(=O)(=O)c1cccc(C(=O)OCC(=O)/C=C2/N(C)c3ccccc3C2(C)C)c1 | 1.9 | -7.3 | 1.5 | 0.9 | 2.9 | 2.0 | nt
SMILES | PAFAH2 FP inh | ATG4B inh | pPAFAH FP inh | PAFAH1B2 FP inh | DAGLB inh | PAFAH1B3 inh | PLA2 counter | others
COc1ccc(C(=O)NCC(=O)N/N=C/c2ccc(C)o2)cc1OC | -0.6 | -4.2 | -2.3 | 5.4 | 1.7 | 0.2 | nt
COc1ccc(C(=O)N(C)CCCC2CCCC2)cc1OC1CCN(C(C)C)CC1 | -7.1 | 7.0 | 1.5 | -6.2 | -0.5 | 2.4 | nt
O=C(N/N=C/c1coc2ccccc2c1=O)c1cn(-c2ccccc2)nc1-c1ccccc1 | 8.2 | 92.0* | -0.7 | -5.1 | 2.5 | 3.6 | 94.3*
COc1cc(/C=C(\NC(C)=O)C(=O)NC(C)(C)C)ccc1OC(C)=O | -1.4 | -4.2 | 0.2 | 4.1 | -2.1 | -4.5 | nt
COc1ccc2[nH]c(=O)cc(C(=O)O)c2c1 | 5.5 | 3.4 | 8.2 | 3.3 | -1.4 | 13.5 | nt
O=C(Nc1ccccc1-c1ccccc1)NC1CC2CCCC(C1)N2Cc1ccc(F)cc1 (stereo not drawn) | -0.5 | 72.2* | -5.7 | -0.9 | -3.1 | 10.0 | 66.1*
O=C(CN1C(=O)C2CCCCC2C1=O)OCC(=O)c1ccc(F)cc1 (stereo not drawn) | 10.4 | 8.9 | -2.2 | -1.8 | -1.5 | -2.0 | nt
COc1ccc(-c2nn(CCC(=O)O)cc2/C=C2\SC(N)=NC2=O)cc1 | 3.4 | 9.5 | -3.5 | 4.0 | -1.0 | 15.5 | nt
CCOC(=O)c1c(C)nc2sc(C(N)=O)c(N)c2c1-c1ccccc1 | -4.7 | 54.2* | -0.4 | -3.6 | -1.0 | -2.3 | 60.7*
C#CCn1cc2c(c1-c1ccccc1)c(=O)n(C)c(=O)n2C | nt | nt | nt | nt | -0.3 | nt | nt
COC(=O)N/N=C/c1cn(Cc2ccc(Cl)cc2Cl)c2ccccc12 | -4.0 | 53.3* | 22.0 | 3.7 | 1.3 | 2.0 | 60.8*
Cc1cc(=O)[nH]c(SCC(=O)Nc2nc3ccccc3s2)n1 | 8.2 | -4.5 | 1.6 | 0.2 | 0.2 | 5.0 | nt
CN(Cc1ccc(F)cc1)C(=O)COc1ccccc1-c1ccccc1 | 3.8 | 48.1* | 1.8 | 6.8 | -7.9 | 1.4 | 48.4
c1ccc(CSc2nnc3c(n2)OC(c2ccco2)Nc2ccccc2-3)cc1 (stereo not drawn) | 23.2 | 41.8* | 26.4* | 6.0 | 9.3 | 0.0 | 8.2 | ATG4B confirm=95.6*
COc1ccccc1NS(=O)(=O)c1cccc(N=C2N=C(N)c3ccccc32)c1 | 2.7 | 53.7* | 1.0 | 3.4 | -0.5 | -6.5 | 56.9*
COc1c(C)cc(Br)cc1C(=O)Nc1ccc(C)cc1[N+](=O)[O-] | -6.1 | 42.0* | -1.8 | 5.2 | -0.7 | 3.2 | -18.6
CCCCn1c(N)c(N(CCOC)C(=O)c2cc(CC)c(C)s2)c(=O)[nH]c1=O | 2.6 | -6.5 | 4.5 | 0.6 | -2.5 | 3.5 | nt
Cc1ccc(C(=O)CCC(=O)N2CCN(C/C=C/c3ccccc3)CC2)cc1 | nt | nt | nt | nt | 0.1 | nt | nt

Bioassay records from PubChem BioAssay.
